Source: the supplement of paper PMC10849652
About 7,900 targets were measured; listed, in parts, are those with a hit and a random draw of the rest. About 0.6% of all pairs of compound and target were hits. Values without a mark were called inactive.

Assays:
Assay in all cases: log2 fold change, soluble protein after heating vs DMSO (PISA); higher = thermal stabilisation; K562 cells, 10 uM, 30 min; active = over 0.2 and 3.5 SD of the protein, either way, in both replicates (recomputed)
[1] = compound: CS(=O)(=O)c1ccc(-c2cnc(N)c(C(=O)Nc3ccccc3)n2)cc1
How it was run: (§1)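 K562 cells at 2×10^6 cells/mL were given 10 μM compound for 30 min. Aliquots then went through 3 min of heating across 48°C-58°C, were pooled, and were extracted in PBS with 0.5% NP-40 at 4°C, and the supernatant after 21,000xg for 90 min was quantified by TMTpro 16plex LC-MS/MS with channel sums equalised. Thermal stability relative to control samples, from duplicates, is given as log2 fold change.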

[2] = compound: C[C@@H](Oc1cc(-c2cnn(C3CCNCC3)c2)cnc1N)c1c(Cl)ccc(F)c1Cl [crizotinib]
How it was run: as §1

[3] = compound: C[C@@H]1COCCN1C2=NC(=NC(=C2)C3(CC3)S(=O)(=O)C)C4=C5C=CNC5=CC=C4
How it was run: as §1

[4] = compound: C[C@H](C1=CC=C(C=C1)C(=O)NC2=C3C=CNC3=NC=C2)N
How it was run: as §1

[5] = compound: C[C@H](Nc1ncnc2nc[nH]c12)c1cc2cccc(Cl)c2c(=O)n1-c1ccccc1 [duvelisib]
How it was run: as §1

[6] = compound: Cc1cc(Nc2cc(CN3CCOCC3)c3nc(C)c(Cc4ccc(Cl)cc4F)n3n2)n[nH]1 [gandotinib]
How it was run: as §1

[7] = compound: Cc1cc(Nc2cc(N3CCN(C)CC3)nc(Sc3ccc(NC(=O)C4CC4)cc3)n2)n[nH]1 [tozasertib]
How it was run: as §1

[8] = compound: Cc1cc(SCc2sc(-c3ccc(C(F)(F)F)cc3)nc2C)ccc1OCC(=O)O
How it was run: as §1

[9] = compound: Cc1ccc(-n2nc(C(C)(C)C)cc2NC(=O)Nc2ccc(OCCN3CCOCC3)c3ccccc23)cc1 [doramapimod]
How it was run: as §1

[10] = compound: Cc1ccc(C(=O)N(CCCN)[C@@H](c2nc3cc(Cl)ccc3c(=O)n2Cc2ccccc2)C(C)C)cc1 [ispinesib]
How it was run: as §1

[11] = compound: Cc1ccc(NC(=O)c2ccc(CN3CC[C@H](N(C)C)C3)c(C(F)(F)F)c2)cc1Nc1nccc(-c2cncnc2)n1 [bafetinib]
How it was run: as §1

[12] = compound: Cc1cccc(CC(=O)N2CCc3c2ccc(-c2cn(C)c4ncnc(N)c24)c3F)n1
How it was run: as §1

[13] = compound: Cc1cn(-c2cc(NC(=O)c3ccc(C)c(Nc4nccc(-c5cccnc5)n4)c3)cc(C(F)(F)F)c2)cn1 [nilotinib]
How it was run: as §1

[14] = compound: Cc1nc(Nc2n[nH]c3c2CN(C(=O)N[C@H](CN(C)C)c2ccccc2)C3(C)C)c2sccc2n1
How it was run: as §1

[15] = compound: Cc1nc(Nc2ncc(C(=O)Nc3c(C)cccc3Cl)s2)cc(N2CCN(CCO)CC2)n1 [dasatinib]
How it was run: as §1

[16] = compound: Cc1ncc(-c2ccnc(Nc3ccc(S(C)(=O)=O)cc3)n2)n1C(C)C
How it was run: as §1

[17] = compound: Cn1cc(-c2ccc3c(c2)CCN3C(=O)Cc2cccc(C(F)(F)F)c2)c2c(N)ncnc21
How it was run: as §1

[18] = compound: Cn1cc(-c2ccc3nnc(C(F)(F)c4ccc5ncccc5c4)n3n2)cn1
How it was run: as §1

[19] = compound: Cn1cncc1[C@@](N)(c1ccc(Cl)cc1)c1ccc2c(c1)c(-c1cccc(Cl)c1)cc(=O)n2C [tipifarnib]
How it was run: as §1

[20] = compound: FC(F)(F)c1ccc(/C=C/c2nc(COc3ccc(CCCCn4ccnn4)cc3)co2)cc1 [mubritinib]
How it was run: as §1

Sequence of UniProt O00748 (O00748 whole entry, looked up): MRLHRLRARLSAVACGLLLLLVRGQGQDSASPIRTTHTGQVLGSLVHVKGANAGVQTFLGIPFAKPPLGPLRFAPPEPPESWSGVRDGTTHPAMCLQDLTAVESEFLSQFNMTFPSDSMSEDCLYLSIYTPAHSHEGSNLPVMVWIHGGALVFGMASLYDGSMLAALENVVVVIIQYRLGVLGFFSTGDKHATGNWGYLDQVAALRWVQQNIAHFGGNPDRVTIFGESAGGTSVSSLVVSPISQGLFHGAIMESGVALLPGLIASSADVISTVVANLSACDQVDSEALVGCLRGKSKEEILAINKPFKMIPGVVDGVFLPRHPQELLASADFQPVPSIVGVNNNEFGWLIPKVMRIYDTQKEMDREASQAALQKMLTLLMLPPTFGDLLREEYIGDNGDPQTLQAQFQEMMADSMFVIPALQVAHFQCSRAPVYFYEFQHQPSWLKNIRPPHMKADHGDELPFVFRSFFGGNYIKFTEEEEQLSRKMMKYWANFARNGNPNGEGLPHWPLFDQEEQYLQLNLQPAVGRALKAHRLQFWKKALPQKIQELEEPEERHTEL
Sequence of UniProt Q9BSQ5 (Q9BSQ5 whole entry, looked up): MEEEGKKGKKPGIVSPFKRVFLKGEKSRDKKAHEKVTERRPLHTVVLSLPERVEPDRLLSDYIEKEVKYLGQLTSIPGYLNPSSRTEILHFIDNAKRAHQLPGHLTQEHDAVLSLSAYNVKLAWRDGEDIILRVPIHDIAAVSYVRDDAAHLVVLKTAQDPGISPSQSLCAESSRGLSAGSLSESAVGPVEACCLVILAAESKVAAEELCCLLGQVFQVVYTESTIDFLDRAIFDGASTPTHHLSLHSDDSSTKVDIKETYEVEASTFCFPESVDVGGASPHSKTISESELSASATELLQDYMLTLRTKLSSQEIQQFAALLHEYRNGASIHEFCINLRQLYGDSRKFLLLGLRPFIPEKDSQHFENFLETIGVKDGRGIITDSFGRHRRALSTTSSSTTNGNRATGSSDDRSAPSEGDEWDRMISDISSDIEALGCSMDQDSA
Sequence of UniProt P19397 (P19397 whole entry, looked up): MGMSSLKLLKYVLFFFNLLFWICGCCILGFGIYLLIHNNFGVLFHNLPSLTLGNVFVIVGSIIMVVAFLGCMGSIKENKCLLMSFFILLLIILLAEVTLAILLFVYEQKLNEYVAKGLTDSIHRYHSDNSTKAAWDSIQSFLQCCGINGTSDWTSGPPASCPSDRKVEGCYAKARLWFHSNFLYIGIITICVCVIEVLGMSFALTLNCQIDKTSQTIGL
Sequence of UniProt Q14061 (Q14061 whole entry, looked up): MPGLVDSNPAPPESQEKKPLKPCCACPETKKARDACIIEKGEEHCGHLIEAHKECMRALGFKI
Sequence of UniProt O76031 (O76031 whole entry, looked up): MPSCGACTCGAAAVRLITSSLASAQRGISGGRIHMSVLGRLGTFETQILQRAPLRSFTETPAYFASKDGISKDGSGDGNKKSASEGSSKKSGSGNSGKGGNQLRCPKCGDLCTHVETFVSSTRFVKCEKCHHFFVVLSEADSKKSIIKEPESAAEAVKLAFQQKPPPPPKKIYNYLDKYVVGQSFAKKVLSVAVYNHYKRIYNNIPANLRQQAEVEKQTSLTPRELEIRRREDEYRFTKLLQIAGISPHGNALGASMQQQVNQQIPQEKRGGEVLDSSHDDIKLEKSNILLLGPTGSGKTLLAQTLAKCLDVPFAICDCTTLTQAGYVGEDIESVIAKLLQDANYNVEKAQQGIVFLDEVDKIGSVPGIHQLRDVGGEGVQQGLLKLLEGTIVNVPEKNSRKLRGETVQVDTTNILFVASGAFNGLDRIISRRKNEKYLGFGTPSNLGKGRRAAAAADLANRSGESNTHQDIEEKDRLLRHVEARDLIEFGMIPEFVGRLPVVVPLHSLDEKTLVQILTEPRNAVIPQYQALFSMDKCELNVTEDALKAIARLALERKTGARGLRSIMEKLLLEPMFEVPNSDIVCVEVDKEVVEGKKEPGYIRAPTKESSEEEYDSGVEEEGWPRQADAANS
Sequence of UniProt Q96KA5 (Q96KA5 whole entry, looked up): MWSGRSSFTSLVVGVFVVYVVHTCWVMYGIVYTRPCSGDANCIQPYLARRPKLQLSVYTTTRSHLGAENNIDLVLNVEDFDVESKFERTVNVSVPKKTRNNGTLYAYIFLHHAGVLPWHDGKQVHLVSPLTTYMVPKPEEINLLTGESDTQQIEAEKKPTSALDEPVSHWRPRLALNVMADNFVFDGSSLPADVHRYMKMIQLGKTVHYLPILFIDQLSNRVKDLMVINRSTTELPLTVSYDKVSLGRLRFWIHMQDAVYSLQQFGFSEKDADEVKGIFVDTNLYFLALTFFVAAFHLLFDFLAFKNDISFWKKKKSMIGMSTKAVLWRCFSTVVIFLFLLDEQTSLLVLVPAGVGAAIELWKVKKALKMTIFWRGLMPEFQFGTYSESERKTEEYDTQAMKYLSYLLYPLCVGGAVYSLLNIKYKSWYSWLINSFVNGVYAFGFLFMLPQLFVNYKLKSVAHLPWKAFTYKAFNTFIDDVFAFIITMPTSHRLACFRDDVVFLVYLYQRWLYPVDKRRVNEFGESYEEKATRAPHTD
Sequence of UniProt P46108 (P46108 whole entry, looked up): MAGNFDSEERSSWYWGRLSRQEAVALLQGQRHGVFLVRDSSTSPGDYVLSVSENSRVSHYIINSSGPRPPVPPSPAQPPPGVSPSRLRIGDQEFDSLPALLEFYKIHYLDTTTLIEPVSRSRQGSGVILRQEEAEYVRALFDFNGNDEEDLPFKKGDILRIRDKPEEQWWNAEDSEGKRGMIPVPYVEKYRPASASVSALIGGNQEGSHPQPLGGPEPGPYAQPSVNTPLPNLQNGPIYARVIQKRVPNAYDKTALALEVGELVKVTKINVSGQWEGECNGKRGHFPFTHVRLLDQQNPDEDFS
Sequence of UniProt P55211 (P55211 whole entry, looked up): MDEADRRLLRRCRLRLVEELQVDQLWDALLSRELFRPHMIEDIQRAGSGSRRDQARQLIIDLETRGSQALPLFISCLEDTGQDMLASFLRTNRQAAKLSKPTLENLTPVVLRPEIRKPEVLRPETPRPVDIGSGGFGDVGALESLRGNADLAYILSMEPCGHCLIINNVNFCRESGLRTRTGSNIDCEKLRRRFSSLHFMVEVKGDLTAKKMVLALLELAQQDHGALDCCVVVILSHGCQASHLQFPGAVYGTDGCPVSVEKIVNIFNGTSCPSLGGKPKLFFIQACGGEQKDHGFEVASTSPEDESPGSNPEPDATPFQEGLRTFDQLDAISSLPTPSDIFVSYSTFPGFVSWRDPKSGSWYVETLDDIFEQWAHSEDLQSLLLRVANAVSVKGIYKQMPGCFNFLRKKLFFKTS
Sequence of UniProt P49336 (P49336 whole entry, looked up): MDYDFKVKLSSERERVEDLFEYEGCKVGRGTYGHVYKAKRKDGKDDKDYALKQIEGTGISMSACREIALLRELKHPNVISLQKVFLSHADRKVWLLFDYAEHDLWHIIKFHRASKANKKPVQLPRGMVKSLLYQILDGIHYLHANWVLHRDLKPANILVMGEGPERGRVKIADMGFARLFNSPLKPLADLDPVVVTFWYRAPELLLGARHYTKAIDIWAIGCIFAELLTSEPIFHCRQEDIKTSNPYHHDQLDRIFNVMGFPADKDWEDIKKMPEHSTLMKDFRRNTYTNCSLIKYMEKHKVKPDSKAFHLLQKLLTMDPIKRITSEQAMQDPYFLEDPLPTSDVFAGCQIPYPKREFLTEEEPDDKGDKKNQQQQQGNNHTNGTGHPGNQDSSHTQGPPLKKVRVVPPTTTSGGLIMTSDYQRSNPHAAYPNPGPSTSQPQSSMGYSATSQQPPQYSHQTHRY
Sequence of UniProt Q9P031 (Q9P031 whole entry, looked up): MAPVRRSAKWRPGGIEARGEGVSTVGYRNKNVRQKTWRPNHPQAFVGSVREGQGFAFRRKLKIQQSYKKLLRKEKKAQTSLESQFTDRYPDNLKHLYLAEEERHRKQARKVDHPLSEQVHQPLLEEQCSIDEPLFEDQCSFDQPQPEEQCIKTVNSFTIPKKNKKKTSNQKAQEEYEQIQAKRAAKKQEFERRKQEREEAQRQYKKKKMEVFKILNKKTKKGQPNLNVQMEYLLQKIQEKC
Sequence of UniProt Q7L3B6 (Q7L3B6 whole entry, looked up): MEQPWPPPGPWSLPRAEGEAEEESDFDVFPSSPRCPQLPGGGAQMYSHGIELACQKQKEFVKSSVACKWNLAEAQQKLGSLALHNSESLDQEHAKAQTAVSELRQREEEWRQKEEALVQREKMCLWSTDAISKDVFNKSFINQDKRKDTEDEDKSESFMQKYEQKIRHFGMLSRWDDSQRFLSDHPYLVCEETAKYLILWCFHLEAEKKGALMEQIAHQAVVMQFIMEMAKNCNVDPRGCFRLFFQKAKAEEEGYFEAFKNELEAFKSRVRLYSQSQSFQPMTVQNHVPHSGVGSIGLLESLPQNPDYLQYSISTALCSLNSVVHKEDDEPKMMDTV
Sequence of UniProt Q6NZI2 (Q6NZI2 whole entry, looked up): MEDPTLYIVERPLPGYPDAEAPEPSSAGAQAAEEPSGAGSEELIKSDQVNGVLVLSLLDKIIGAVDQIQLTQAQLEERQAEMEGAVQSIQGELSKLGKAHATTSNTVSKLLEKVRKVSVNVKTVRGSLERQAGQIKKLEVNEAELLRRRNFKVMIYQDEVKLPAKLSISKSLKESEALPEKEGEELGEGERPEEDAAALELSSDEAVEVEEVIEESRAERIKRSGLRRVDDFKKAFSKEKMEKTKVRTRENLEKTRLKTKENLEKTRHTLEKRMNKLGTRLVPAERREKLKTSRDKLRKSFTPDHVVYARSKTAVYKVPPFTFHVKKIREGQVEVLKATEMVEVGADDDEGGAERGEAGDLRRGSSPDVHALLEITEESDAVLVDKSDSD
Sequence of UniProt Q9UIV1 (Q9UIV1 whole entry, looked up): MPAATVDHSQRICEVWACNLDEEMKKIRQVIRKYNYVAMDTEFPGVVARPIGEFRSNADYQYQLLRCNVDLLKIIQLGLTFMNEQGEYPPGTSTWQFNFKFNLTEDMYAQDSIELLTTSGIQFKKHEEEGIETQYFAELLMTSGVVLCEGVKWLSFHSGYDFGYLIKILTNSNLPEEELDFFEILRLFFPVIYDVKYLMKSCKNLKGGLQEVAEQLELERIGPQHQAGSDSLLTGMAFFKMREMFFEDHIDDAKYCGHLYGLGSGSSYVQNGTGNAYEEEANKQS

| Target | log2 fold change [1] | log2 fold change [2] | log2 fold change [3] | log2 fold change [4] | log2 fold change [5] | log2 fold change [6] | log2 fold change [7] | log2 fold change [8] | log2 fold change [9] | log2 fold change [10] | log2 fold change [11] | log2 fold change [12] | log2 fold change [13] | log2 fold change [14] | log2 fold change [15] | log2 fold change [16] | log2 fold change [17] | log2 fold change [18] | log2 fold change [19] | log2 fold change [20] |
| --- | --- | --- | --- | --- | --- | --- | --- | --- | --- | --- | --- | --- | --- | --- | --- | --- | --- | --- | --- | --- |
| CDC37L1 (UniProt Q7L3B6) | 0.007 | 0.036 | 0.148 | -0.013 | -0.039 | -0.091 | -0.093 | 0.117 | -0.036 | 0.005 | -0.215 | 0.027 | -0.026 | -0.167 | -0.088 | 0.022 | 0.018 | 0.121 | 0.034 | 0.172 |
| CCDC59 (UniProt Q9P031) | 0.09 | -0.084 | 0 | 0.389 | -0.157 | 0.186 | 0.01 | 0.006 | 0.164 | -0.136 | 0.117 | -0.041 | 0.032 | 0.048 | 0.037 | 0.028 | -0.277 | -0.13 | 0.09 | -0.056 |
| CD53 (UniProt P19397) | 0.101 | 0.047 | 0.005 | -0.084 | 0.234 | -0.016 | -0.165 | -0.11 | 0.103 | 0.023 | 0.091 | -0.418 (active) | 0.069 | 0.002 | 0.078 | -0.003 | 0.145 | 0.125 | 0.057 | 0.081 |
| CASP2 (UniProt P42575) | 0.004 | -0.062 | 0.023 | -0.002 | 0.061 | -0.071 | 0.083 | 0.05 | 0.077 | 0.039 | 0.041 | -0.035 | -0.037 | 0.076 | -0.165 | 0.114 | 0.105 | -0.056 | -0.118 | 0.006 |
| CLPX (UniProt O76031) | 0.061 | 0.291 (active) | 0.027 | 0.004 | 0.004 | 0.003 | -0.012 | -0.05 | -0.002 | 0.018 | 0.008 | -0.074 | -0.006 | 0.042 | 0.006 | -0.019 | -0.012 | 0.032 | 0.052 | -0.048 |
| CLPTM1L (UniProt Q96KA5) | 0.036 | -0.08 | 0.025 | -0.013 | 0.047 | -0.268 (active) | 0.012 | 0 | -0.012 | -0.326 (active) | -0.186 | 0.07 | -0.103 | 0.009 | -0.045 | -0.016 | -0.042 | 0.011 | -0.056 | 0.02 |
| CSNK2A1 (UniProt P68400) | 0.055 | -0.04 | 0.016 | -0.17 | 0.01 | 0.043 | -0.004 | 0.005 | -0.022 | 0.029 | -0.02 | -0.073 | 0.032 | 0.019 | -0.03 | -0.055 | -0.019 | 0.035 | 0.03 | -0.019 |
| CASP9 (UniProt P55211) | 0.088 | 0.002 | 0.014 | 0.014 | 0.104 | -0.152 | 0.138 | 0.064 | 0.05 | 0.037 |  | 0.037 | -0.013 | -0.136 | -0.075 | 0 | -0.276 | -0.004 | 0.003 |  |
| CCM2 isoform 2 (UniProt Q9BSQ5) | 0.088 | -0.022 | -0.016 | 0.003 | -0.02 | 0.026 | 0.132 | -0.067 | 0.013 | -0.043 | -0.059 | -0.038 |  |  | -0.003 |  | 0.043 | -0.021 | -0.024 | -0.061 |
| COX17 (UniProt Q14061) | 0.026 | 0.164 | 0.206 | -0.072 | 0.256 | -0.11 | 0.005 | -0.021 | -0.037 | 0.137 |  | 0.078 | -0.091 | -0.051 | 0.016 | -0.162 | 0.206 | -0.034 |  | 0.038 |
| CES2 isoform 4 (UniProt O00748) | 0.162 | 0.154 | 0.03 | -0.079 | 0.019 | 0.048 | -0.093 | -0.188 | 0.144 | -0.047 | -0.006 | -0.104 | 0.274 | -0.045 | 0.119 | -0.036 | 0.489 (active) | 0.166 | 0.28 | 0.111 |
| CNOT7 (UniProt Q9UIV1) | -0.052 | -0.097 | 0.043 | 0.219 | 0.069 | -0.003 | -0.007 | 0.022 | 0.07 | -0.072 | 0.059 | -0.037 | -0.077 | -0.057 | -0.255 | 0.002 | -0.034 | -0.051 | -0.075 | 0.014 |
| CAVIN1 (UniProt Q6NZI2) | -0.023 | -0.046 | -0.34 | 0.174 | -0.131 | 0.145 | 0.058 | 0.06 | 0.135 | 0.067 | 0.114 | 0.004 | -0.047 | 0.104 | -0.001 | -0.11 | -0.157 | -0.204 | 0.125 | -0.067 |
| CDK8 (UniProt P49336) | -0.049 | -0.029 | 0.033 | 0.248 | -0.071 | -0.13 | -0.199 | 0.155 | 0.425 (active) | 0.031 | 0.109 | 0.014 |  |  | 0.067 |  | 0.057 | 0.018 | 0 | 0.01 |
| CRK (UniProt P46108) | 0.043 | -1.02 (active) | 0.008 | -0.064 | -0.025 | -0.096 | -0.254 | 0.058 | 0.01 | -0.004 | -0.586 (active) | -0.02 | -0.826 (active) | -0.136 | -0.883 (active) | 0.036 | -0.007 | 0.03 | 0.026 | 0.075 |
